Counter-ions that a name gives are not always drawn.
Legend:
Experiment in all cases: Euclidean distance of Cell Painting phenotypic profile (signed KS, 77 features) to DMSO centroid (dimensionless distance); 5 or 10 uM (library dependent); higher = stronger phenotypic change vs DMSO (phenoactivity)
Settings in all cases: 48 h
786-O = system: 786-O
Method in brief: (§1)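 At 10 or 5 uM, as set by the library, and 0.1% DMSO final, compounds were applied for 48 h to five cancer lines and one healthy fibroblast line. Stained cells were imaged confocally at 20X in 9 fields per well, and Harmony extracted 77 features scored as signed Kolmogorov-Smirnov statistics against vehicle wells on the same plate. Profiles underwent plate-position correction, correlation weighting and replicate averaging at the top dose. Phenoactivity is the Euclidean distance from each such profile to the median vehicle profile.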

A549 = system: A549
Method in brief: as §1

DU145 = system: DU145
Method in brief: as §1

FB = system: FB
Method in brief: as §1

HEPG2 = system: HEPG2
Method in brief: as §1

OVCAR4 = system: OVCAR4
Method in brief: as §1

| Compound | Euclidean distance (786-O) | Euclidean distance (A549) | Euclidean distance (DU145) | Euclidean distance (FB) | Euclidean distance (HEPG2) | Euclidean distance (OVCAR4) |
| --- | --- | --- | --- | --- | --- | --- |
| N[C@@H](Cc1cc(I)c(Oc2ccc(O)c(I)c2)c(I)c1)C(=O)O [Liothyronine Sodium] | 0.896 | 0.796 | 0.838 | 1.56 | 1.41 | 0.927 |
| O=C(O)CCc1nc(-c2ccccc2)c(-c2ccccc2)o1 [Oxaprozin] | 1.01 | 0.794 | 0.541 | 0.987 | 1.16 | 1.28 |
| Cc1cc(C)c(Nc2ccnc(Nc3ccc(C#N)cc3)n2)c(C)c1 [Dapivirine (TMC120)] | 2.34 | 2.56 | 1.87 | 1.33 | 3.09 | 2.01 |
| O=NN(CCCl)C(=O)NC1CCCCC1 [Lomustine] | 0.894 | 0.833 | 0.869 | 1.05 | 0.457 | 1 |
| NS(=O)(=O)c1cc2c(cc1Cl)N=CNS2(=O)=O [Chlorothiazide] | 1.21 | 0.957 | 1.22 | 1.35 | 0.662 | 0.734 |
| Clc1ccc(Cn2c(CN3CCCC3)nc3ccccc32)cc1 [Clemizole] | 1.07 | 0.265 | 1.22 | 0.972 | 0.65 | 0.648 |
| O=C(CCCCCCC(=O)Nc1ccccc1)NO [Vorinostat (SAHA. MK0683)] | 3.44 | 2.96 | 3.15 | 3.77 | 3.15 | 2.85 |
| COc1ccc(CN2CCN(C(c3ccc(F)cc3)c3ccc(F)cc3)CC2)c(OC)c1OC [Lomerizine 2HCl] | 1.91 | 1.66 | 1.02 | 1.08 | 1.13 | 1.72 |
| O=c1[nH]c2ccccc2n1CCN1CCN(c2cccc(C(F)(F)F)c2)CC1 [Flibanserin] | 1.14 | 1.22 | 0.833 | 1.07 | 0.806 | 1.35 |
| CC(C)(C)C(=O)OCOC(=O)[C@@H]1N2C(=O)[C@@H](/N=C/N3CCCCCC3)[C@H]2SC1(C)C [Pivmecillinam hydrochloride] | 1.23 | 1.69 | 0.728 | 0.994 | 0.59 | 1.14 |
| N#Cc1cc(-c2n[nH]c(-c3ccncc3)n2)ccn1 [Topiroxostat] | 1.19 | 1.05 | 1.49 | 1.16 | 0.521 | 1.32 |
| CCOC(=O)/C=C(C)/C=C/C=C(C)/C=C/c1c(C)cc(OC)c(C)c1C [Etretinate] | 0.891 | 0.993 | 1.22 | 1.15 | 1.14 | 1.85 |
| Cn1cc(C2=C(c3cccc(N)c3)C(=O)NC2=O)c2ccccc21 | 3.84 | 2.48 | 2.97 | 1.8 | 1.6 | 3.79 |
| CN(C)CCC=C1c2ccccc2CCc2ccccc21 [Amitriptyline HCl] | 1.34 | 1.54 | 1.54 | 1.52 | 1.48 | 1.99 |
| CN1C2CCCC1CC(NC(=O)c1nn(C)c3ccccc13)C2 (centres undefined) [Granisetron HCl] | 1.32 | 0.903 | 1.37 | 1.04 | 1.27 | 1 |
| CC(C)(O)CC[C@@H](O)[C@](C)(O)[C@H]1CC[C@@]2(O)C3=CC(=O)[C@@H]4C[C@@H](O)[C@@H](O)C[C@]4(C)[C@H]3CC[C@]12C [20-Hydroxyecdysone] | 0.539 | 1.05 | 1.19 | 1.28 | 1.06 | 1.08 |
| CO[C@@H](C)Cn1c(=O)n(C)c2cnc3ccc(-c4cncc(C(C)(C)O)c4)cc3c21 | 3.52 | 4.06 | 2.18 | 4.79 | 2.61 | 3.29 |
| N=C(NOCC(O)CN1CCCCC1)c1cccnc1 (centres undefined) | 1.13 | 0.912 | 1.06 | 1.33 | 0.604 | 1.05 |
| CC(C)[C@H]1CC[C@H](C(=O)N[C@H](Cc2ccccc2)C(=O)O)CC1 [Nateglinide] | 2.04 | 1.19 | 1.17 | 0.97 | 0.589 | 1.71 |
| N=C(N)c1ccc(N=NNc2ccc(C(=N)N)cc2)cc1 [Diminazene Aceturate] | 1.25 | 1.11 | 1.1 | 0.72 | 2.06 | 0.868 |
| CC(C(O)c1ccc(O)cc1)N1CCC(Cc2ccccc2)CC1 (centres undefined) [Ifenprodil Tartrate] | 0.976 | 0.88 | 0.955 | 1.22 | 0.958 | 0.965 |
| CCOc1ccc(C[C@H]2NC(=O)CCSSC[C@@H](C(=O)N3CCC[C@H]3C(=O)N[C@@H](CCCN)C(=O)NCC(N)=O)NC(=O)[C@H](CC(N)=O)NC(=O)[C@H]([C@@H](C)O)NC(=O)[C@H]([C@@H](C)CC)NC2=O)cc1 [Atosiban Acetate] | 1.21 | 1.46 | 1.05 | 1.59 | 1.37 | 1.9 |
| CCc1ccc(N(CC(C)C)S(=O)(=O)c2ccc(OCC3CCOCC3)c(CO)c2)cc1 | 1.56 | 1.56 | 1.9 | 1.05 | 0.857 | 1.66 |
| CN1CCC[C@@H]1CCO[C@](C)(c1ccccc1)c1ccc(Cl)cc1 [Clemastine Fumarate] | 1.5 | 1.22 | 1.59 | 1.96 | 2.11 | 1.18 |
| Cc1cc2c(F)c(Oc3ncnn4cc(OC[C@@H](C)O)c(C)c34)ccc2[nH]1 | 2.22 | 1.25 | 1.36 | 1.71 | 1.24 | 1.6 |

| Compound | Euclidean distance (786-O) | Euclidean distance (A549) | Euclidean distance (DU145) | Euclidean distance (FB) | Euclidean distance (HEPG2) | Euclidean distance (OVCAR4) |
| --- | --- | --- | --- | --- | --- | --- |
| CN1CCC(=C2c3ccccc3CCn3c(C=O)cnc32)CC1 [Alcaftadine] | 1.07 | 0.581 | 1.26 | 1.66 | 0.597 | 1.22 |
| CC(C)(C)c1cc(/C=C(\C#N)C(N)=S)cc(C(C)(C)C)c1O [Tyrphostin AG 879] | 1.54 | 1.46 | 0.926 | 0.967 | 0.81 | 1.01 |
| CCN1CCN(Cc2ccc(Nc3ncc(F)c(-c4cc(F)c5nc(C)n(C(C)C)c5c4)n3)nc2)CC1 | 5.75 | 5.05 | 5.66 | 4.66 | 3.78 | 5.2 |
| Nc1ccc(C(=O)O)c(O)c1 [4-Aminosalicylic acid] | 0.634 | 0.798 | 2.33 | 0.835 | 0.517 | 0.799 |
| C[C@@H](O)[C@H]1C(=O)N2C(C(=O)O)=C(S[C@@H]3CN[C@H](C(=O)N(C)C)C3)[C@H](C)[C@H]12 [Meropenem] | 1.75 | 1.63 | 0.873 | 1.2 | 1.05 | 1.15 |
| O=C(Nc1cc(C(F)(F)F)ccc1N1CCCCC1)c1ccncc1 | 0.961 | 1.47 | 0.983 | 0.794 | 0.96 | 1.67 |
| Cc1nc(N(C)C(=O)Cc2ccc(-c3ccccn3)cc2)sc1S(N)(=O)=O [Pritelivir (BAY 57-1293)] | 0.793 | 0.531 | 1.07 | 0.872 | 0.577 | 0.834 |
| CN1C(=O)/C(=C2/C(=O)Nc3ccccc32)c2ccccc21 [Meisoindigo] | 1.94 | 2.33 | 0.82 | 2.24 | 1.8 | 1.35 |
| CC[C@H]1OC(=O)[C@H](C)[C@@H](O[C@H]2C[C@@](C)(OC)[C@@H](O)[C@H](C)O2)[C@H](C)[C@@H](O[C@@H]2O[C@H](C)C[C@H](N(C)C)[C@H]2O)[C@](C)(O)C[C@@H](C)C(=O)[C@H](C)[C@@H](O)[C@]1(C)O [Erythromycin] | 1.41 | 1.02 | 1.69 | 1.16 | 3.29 | 1.43 |
| CO[C@H]1CC[C@H](N2C(=O)CNc3ncc(-c4ccc(C(C)(C)O)nc4)nc32)CC1 | 3.2 | 3.38 | 2.56 | 3.76 | 2.34 | 3 |
| CC1=CC(=O)c2ccccc2C1=O [Menadione] | 1.12 | 0.782 | 0.587 | 1.16 | 0.759 | 2.12 |
| Cn1cc(-c2nc(N[C@@H]3CCCC[C@@H]3N)c(F)c3c2C(=O)NC3)cn1 | 2.54 | 2.93 | 2.88 | 2.99 | 1.85 | 2.99 |
| CC(C)NCC(O)COc1ccc(COCCOC(C)C)cc1 (centres undefined) [Bisoprolol fumarate] | 0.611 | 0.836 | 0.523 | 0.91 | 0.467 | 1.36 |
| NC(=O)OCC(COC(N)=O)c1ccccc1 [Felbamate] | 1.13 | 0.883 | 0.57 | 1.58 | 0.405 | 0.882 |
| CC(C)N(CC[C@H](c1ccccc1)c1cc(CO)ccc1O)C(C)C | 1.1 | 0.675 | 0.538 | 0.842 | 1.02 | 1.05 |
| COc1ccnc(C[S+]([O-])c2nc3cc(-n4cccc4)ccc3[nH]2)c1C (centres undefined) [Ilaprazole sodium] | 1.23 | 0.928 | 0.81 | 0.764 | 0.518 | 1.26 |
| Clc1ccc(C(c2ccccc2Cl)C(Cl)Cl)cc1 (centres undefined) [Mitotane] | 0.994 | 0.919 | 1.27 | 1.79 | 1.84 | 1.45 |
| NC(=N\CCCCCC/N=C(N)/N=C(\N)Nc1ccc(Cl)cc1)/N=C(\N)Nc1ccc(Cl)cc1 [Chlorhexidine diacetate] | 2.69 | 4.3 | 3.46 | 2.04 | 3.03 | 3.25 |
| CCCCC/C=C\C/C=C\CCCCCCCC(=O)O [Linoleic acid] | 0.927 | 1.38 | 1.02 | 1.3 | 0.86 | 1.11 |
| C[C@H]1O[C@@H](Oc2c(-c3cc(O)c(O)c(O)c3)oc3cc(O)cc(O)c3c2=O)[C@@H](O)[C@@H](O)[C@@H]1O [Myricitrin] | 1.28 | 0.726 | 1.03 | 1.54 | 0.535 | 0.952 |
| CO/N=C(\C(=O)N[C@@H]1C(=O)N2C(C(=O)OCOC(=O)C(C)(C)C)=C(/C=C\c3scnc3C)CS[C@H]12)c1csc(N)n1 [Cefditoren Pivoxil] | 1.06 | 0.732 | 1.67 | 1.03 | 2.12 | 1.5 |
| COc1cc(C(C)=O)ccc1OCCCN1CCC(c2noc3cc(F)ccc23)CC1 [Iloperidone] | 1.83 | 1.43 | 0.93 | 1.43 | 0.503 | 1.87 |
| C#C[C@]1(O)CC[C@H]2[C@@H]3CCc4cc(OC)ccc4[C@H]3CC[C@@]21C [Mestranol] | 1.12 | 0.814 | 0.785 | 1.26 | 0.905 | 1.38 |
| COC(=O)Nc1ccc(-c2nc(N3CCOCC3)c3cnn(C4CCN(C(=O)OC)CC4)c3n2)cc1 | 1.52 | 2.8 | 1.17 | 2.27 | 1.92 | 4 |
